Test results: PubChem BioAssay (NCATS)
Records with an inconclusive call do not appear. The source made the active and inactive calls. The call rests on the fitted dose curve; in most records, active means well fitted cell-killing curve with a large enough effect; inconclusive means small, poorly fitted or top-dose-only effect, or effect the other way; inactive means flat fitted curve, though single readings scatter.

What was measured:
Assay in all cases: Primary qHTS to identify gynecologic anti-cancer compounds using libraries of approved drugs and bioactive compounds (AID 1345084); further: nearly all actives have a fitted effect of over 55% in size
C33A = conditions: Gynecologic cancer cell panel viability, ATPlite luminescence, 48 h; series mostly up to 57.5 µM
How it was run: (§1)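 48 h compound exposure at 37 C, 5% CO2; five-point qHTS. ATPlite luminescence readout of cell ATP.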

CAOV3 = conditions: Gynecologic cancer cell panel viability, ATPlite luminescence, 48 h; series mostly up to 57.5 µM
How it was run: as §1

CASKI = conditions: Gynecologic cancer cell panel viability, ATPlite luminescence, 48 h; series mostly up to 57.5 µM
How it was run: as §1

Es-2 = conditions: Gynecologic cancer cell panel viability, ATPlite luminescence, 48 h; series mostly up to 57.5 µM
How it was run: as §1

HeLa = conditions: Gynecologic cancer cell panel viability, ATPlite luminescence, 48 h; series mostly up to 57.5 µM
How it was run: as §1

Hek293T = conditions: Gynecologic cancer cell panel viability, ATPlite luminescence, 48 h, control line for the selectivity index; series mostly up to 57.5 µM
How it was run: as §1

JEG-3 = conditions: Gynecologic cancer cell panel viability, ATPlite luminescence, 48 h; series mostly up to 57.5 µM
How it was run: as §1

OV90 = conditions: Gynecologic cancer cell panel viability, ATPlite luminescence, 48 h; series mostly up to 57.5 µM
How it was run: as §1

PA-1 = conditions: Gynecologic cancer cell panel viability, ATPlite luminescence, 48 h; series mostly up to 57.5 µM
How it was run: as §1

SKOV3 = conditions: Gynecologic cancer cell panel viability, ATPlite luminescence, 48 h; series mostly up to 57.5 µM
How it was run: as §1

Tov-21-G = conditions: Gynecologic cancer cell panel viability, ATPlite luminescence, 48 h; series mostly up to 57.5 µM
How it was run: as §1

Tov112D = conditions: Gynecologic cancer cell panel viability, ATPlite luminescence, 48 h; series mostly up to 57.5 µM
How it was run: as §1
On the % scale 0 is the no-effect control and ±100 the full control effect.

CCC(C)/C=C(C)/C=C/C1=CC2=C(Cl)C(=O)C(C)(OC(C)=O)C(=O)C2=CN1C1CCCCN(C(CCC(N)=O)C(=O)O)C1=O (stereo unspecified)
inactive: Potency (C33A) | Potency (CAOV3) | Potency (CASKI) | Potency (Es-2) | Potency (HeLa) | Potency (Hek293T) | Potency (JEG-3) | Potency (OV90) | Potency (PA-1) | Potency (SKOV3) | Potency (Tov-21-G) | Potency (Tov112D)

C=C(C(=O)O)C1CCC(C)C2CCC(=O)OC2(C)C1 (stereo unspecified)
inactive: Potency (C33A) | Potency (CAOV3) | Potency (CASKI) | Potency (Es-2) | Potency (HeLa) | Potency (Hek293T) | Potency (JEG-3) | Potency (OV90) | Potency (PA-1) | Potency (SKOV3) | Potency (Tov-21-G) | Potency (Tov112D)

C[C@H]1CC[C@@]2(OC1)O[C@H]1CC3C4CC=C5C[C@H](O)C[C@@H](O[C@@H]6O[C@@H](C)[C@H](O)[C@@H](O)[C@H]6O[C@@H]6O[C@@H](C)[C@H](O)[C@@H](O)[C@H]6O)[C@]5(C)C4CC[C@]3(C)[C@H]1[C@@H]2C (stereo partly specified)
inactive: Potency (C33A) | Potency (CAOV3) | Potency (CASKI) | Potency (Es-2) | Potency (HeLa) | Potency (Hek293T) | Potency (JEG-3) | Potency (OV90) | Potency (PA-1) | Potency (SKOV3) | Potency (Tov-21-G) | Potency (Tov112D)

C[C@@H]1O[C@@H](O[C@H]2[C@H](O[C@H]3CC[C@@]4(C)C(CC[C@]5(C)C4CC=C4C6CC(C)(C)CC[C@]6(C(=O)O[C@@H]6O[C@H](CO[C@@H]7O[C@H](CO)[C@@H](O[C@@H]8O[C@@H](C)[C@H](O)[C@@H](O)[C@H]8O)[C@H](O)[C@H]7O)[C@@H](O)[C@H](O)[C@H]6O)CC[C@]45C)[C@]3(C)CO)OC[C@H](O)[C@@H]2O)[C@H](O)[C@H](O)[C@H]1O (stereo partly specified)
inactive: activity change, negative = cytotoxicity (C33A) -8.84% [at 6.55 µM] | activity change, negative = cytotoxicity (CAOV3) 1.96% [at 6.55 µM] | activity change, negative = cytotoxicity (CASKI) -8.63% [at 6.55 µM] | activity change, negative = cytotoxicity (Es-2) 23.6% [at 6.55 µM] | activity change, negative = cytotoxicity (HeLa) -1.03% [at 6.55 µM] | activity change, negative = cytotoxicity (Hek293T) -5.22% [at 6.55 µM] | activity change, negative = cytotoxicity (JEG-3) -11.6% [at 6.55 µM] | activity change, negative = cytotoxicity (OV90) -14.8% [at 6.55 µM] | activity change, negative = cytotoxicity (PA-1) -4.46% [at 6.55 µM] | activity change, negative = cytotoxicity (SKOV3) -11.7% [at 6.55 µM] | activity change, negative = cytotoxicity (Tov-21-G) 8.28% [at 6.55 µM] | activity change, negative = cytotoxicity (Tov112D) -13.6% [at 6.55 µM]

CC(C)c1nc(N(C)S(C)(=O)=O)nc(-c2ccc(F)cc2)c1/C=C/[C@@H](O)C[C@@H](O)CC(=O)O
inactive: Potency (C33A) | Potency (CAOV3) | Potency (CASKI) | Potency (Es-2) | Potency (HeLa) | Potency (Hek293T) | Potency (JEG-3) | Potency (OV90) | Potency (PA-1) | Potency (SKOV3) | Potency (Tov-21-G) | Potency (Tov112D)

CC(=O)NC(C(=O)OC1CCC(C)(C)C2CC=C3C(=O)OCC3(O)C12C)C(C)C (stereo unspecified)
inactive: Potency (C33A) | Potency (CAOV3) | Potency (CASKI) | Potency (Es-2) | Potency (HeLa) | Potency (Hek293T) | Potency (JEG-3) | Potency (OV90) | Potency (PA-1) | Potency (SKOV3) | Potency (Tov-21-G) | Potency (Tov112D)

CC1CC(O)C2(C)C(C(=O)O)=CCCC2C1(C)CCc1ccoc1 (stereo unspecified)
inactive: Potency (C33A) | Potency (CAOV3) | Potency (CASKI) | Potency (Es-2) | Potency (HeLa) | Potency (Hek293T) | Potency (JEG-3) | Potency (OV90) | Potency (PA-1) | Potency (SKOV3) | Potency (Tov-21-G) | Potency (Tov112D)

CC1(C)O[C@]23C[C@H]1C[C@H](OC(=O)c1ccoc1)[C@]2(C)[C@@H](OC(=O)c1ccoc1)CCC3(C)O (stereo partly specified)
inactive: Potency (C33A) | Potency (CAOV3) | Potency (CASKI) | Potency (Es-2) | Potency (HeLa) | Potency (Hek293T) | Potency (JEG-3) | Potency (OV90) | Potency (PA-1) | Potency (SKOV3) | Potency (Tov-21-G) | Potency (Tov112D)

COc1c(OC2OC(CO)C(O)C(O)C2O)ccc(O)c1C(=O)OCc1ccccc1O[C@@H]1O[C@H](CO)[C@@H](O)[C@H](O)[C@H]1O (stereo partly specified)
inactive: Potency (C33A) | Potency (CAOV3) | Potency (CASKI) | Potency (Es-2) | Potency (HeLa) | Potency (Hek293T) | Potency (JEG-3) | Potency (OV90) | Potency (PA-1) | Potency (SKOV3) | Potency (Tov-21-G) | Potency (Tov112D)

C[C@@H]1C(=O)O[C@H]2CC34[C@H]5C[C@@H](C(C)(C)C)C36[C@@H](OC(=O)[C@@H]6O)OC4(C(=O)O5)[C@]21O (stereo partly specified)
inactive: Potency (C33A) | Potency (CAOV3) | Potency (CASKI) | Potency (Es-2) | Potency (HeLa) | Potency (Hek293T) | Potency (JEG-3) | Potency (OV90) | Potency (PA-1) | Potency (SKOV3) | Potency (Tov-21-G) | Potency (Tov112D)

CNC(=O)c1ccc2cc([C@@]3(O)CCn4cncc43)ccc2c1
inactive: Potency (C33A) | Potency (CAOV3) | Potency (CASKI) | Potency (Es-2) | Potency (HeLa) | Potency (Hek293T) | Potency (JEG-3) | Potency (OV90) | Potency (PA-1) | Potency (SKOV3) | Potency (Tov-21-G) | Potency (Tov112D)

OC[C@H]1O[C@@H](Oc2cc(O)cc(-c3cc4ccc(O)cc4o3)c2)[C@H](O)[C@@H](O)[C@@H]1O
inactive: Potency (C33A) | Potency (CAOV3) | Potency (CASKI) | Potency (Es-2) | Potency (HeLa) | Potency (Hek293T) | Potency (JEG-3) | Potency (OV90) | Potency (PA-1) | Potency (SKOV3) | Potency (Tov-21-G) | Potency (Tov112D)

C/C=C/C=C/C(CC(=O)O)Nc1ccc(C=O)cc1 (stereo unspecified)
inactive: Potency (C33A) | Potency (CAOV3) | Potency (CASKI) | Potency (Es-2) | Potency (HeLa) | Potency (Hek293T) | Potency (JEG-3) | Potency (OV90) | Potency (PA-1) | Potency (SKOV3) | Potency (Tov-21-G) | Potency (Tov112D)
